Assay outcomes from PubChem.
Sampled rows, rich in hits. Any-hit rate of the full collection: about 0.84%.
PPARg SRC-3 ag: PPARgamma agonists recruiting SRC-3 coactivator, primary screen, biochemical | Peroxisome proliferator-activated receptor gamma (Homo sapiens), P37231 | biochemical PPARgamma/SRC-3 coactivator recruitment assay | activation, % at 8 µM | 200,000 tested, 0.26% active; in the data active means activation above about 23%;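 further: 0% = DMSO and 100% = reference agonist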
Target sequence (P37231 whole entry, looked up): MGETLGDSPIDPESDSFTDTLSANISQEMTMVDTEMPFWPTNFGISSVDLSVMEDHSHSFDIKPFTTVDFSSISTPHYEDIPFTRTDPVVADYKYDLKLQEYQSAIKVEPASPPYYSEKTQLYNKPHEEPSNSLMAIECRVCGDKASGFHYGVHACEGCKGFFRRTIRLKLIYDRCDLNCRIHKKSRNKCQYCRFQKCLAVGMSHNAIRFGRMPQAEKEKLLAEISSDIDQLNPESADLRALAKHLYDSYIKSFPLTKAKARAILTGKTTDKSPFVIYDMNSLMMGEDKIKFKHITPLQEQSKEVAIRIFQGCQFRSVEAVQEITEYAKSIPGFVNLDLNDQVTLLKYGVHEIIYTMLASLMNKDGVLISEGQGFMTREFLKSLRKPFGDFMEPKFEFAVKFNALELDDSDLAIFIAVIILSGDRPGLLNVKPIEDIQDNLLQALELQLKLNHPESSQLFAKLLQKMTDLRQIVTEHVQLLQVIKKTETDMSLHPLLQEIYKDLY
PPARg SRC-2 ag: agonists of PPARg-SRC-2 recruitment, primary screen, biochemical, HTS; Peroxisome proliferator-activated receptor gamma (Homo sapiens), P37231; PPARgamma LBD-SRC-2 recruitment; activation, % at 8 µM; 200,000 tested, 0.34% active; in the data active means activation above about 22%;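 further: 0% = vehicle and 100% = reference agonist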
SRC1 TRFRET art: TR-FRET detection interference compounds, primary screen, artefact control for PPARgamma SRC-1 recruitment agonists, biochemical, TR-FRET emission ratio. AID 1051, 2008. TR-FRET ratio at 8 µM. 99,000 tested, 0.34% active. TR-FRET detection artefact counter-screen; active compounds read high; in the data active means TR-FRET ratio above about 2300
SRC3 TRFRET art: TR-FRET detection interference compounds, artefact control for PPARgamma SRC-3 recruitment agonists, biochemical, TR-FRET ratio; TR-FRET artefact counter-screen, PPARgamma/SRC-3 format; active compounds read high; TR-FRET ratio at 8 µM; 99,000 tested, 0.39% active; AID 1048, 2008
PPARg SRC-1 ag: PPARgamma agonists recruiting SRC-1 coactivator, primary screen, biochemical. 200,000 tested, 0.41% active. AID 631, 2007. Peroxisome proliferator-activated receptor gamma (Homo sapiens), P37231. PPARgamma-SRC-1 coactivator recruitment biochemical assay. activation, % at 8 µM; in the data active means activation above about 19%;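 further: 0% = DMSO and 100% = reference agonist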
TR-FRET SRC-2 ct: TR-FRET signal artefacts, primary screen, artefact control for PPARgamma SRC-2 agonist project, biochemical; TR-FRET artefact counter-screen; active compounds read high; 200,000 tested, 0.4% active; AID 1049, 2008; TR-FRET ratio at 8 µM
* marks the source's active call; other numbers are inactive results. Unless noted, no stated cut-off is given here; in the data, active means TR-FRET ratio above about 2000; inactive means the rest.

For O=C(COC(=O)C1CCN(S(=O)(=O)c2cccs2)CC1)c1cc2ccccc2o1 the results were PPARg SRC-3 ag 0, PPARg SRC-2 ag 7, PPARg SRC-1 ag -3 and TR-FRET SRC-2 ct 2135*.
Cc1cccc(NC(=O)CSc2ncnc3c2oc2ccccc23)c1 was read as PPARg SRC-3 ag 14, PPARg SRC-2 ag 19, PPARg SRC-1 ag 11 and TR-FRET SRC-2 ct 1711.
For CC(C)(C)c1cc(C(=S)N2CCN(CCO)CC2)cc(C(C)(C)C)c1O the results were PPARg SRC-3 ag 28*, PPARg SRC-2 ag 10, PPARg SRC-1 ag 6 and TR-FRET SRC-2 ct 1569.
`CC(Nc1ccc(Cl)cc1)c1cc(Cl)ccc1O` (stereo not drawn) gave PPARg SRC-3 ag 7, PPARg SRC-2 ag 4, PPARg SRC-1 ag 1 and TR-FRET SRC-2 ct 1301.
For CCOC(=O)c1cnc2c(C)c(Cl)ccc2c1N1CCOCC1 the results were PPARg SRC-3 ag 40*, PPARg SRC-2 ag 0, PPARg SRC-1 ag 7 and TR-FRET SRC-2 ct 1588.
CCOC(=O)c1sc(NC(=O)CSc2nnc(C(C)C)n2C)nc1C was read as PPARg SRC-3 ag 13, PPARg SRC-2 ag 1, PPARg SRC-1 ag 3 and TR-FRET SRC-2 ct 1699.
`CC(C)Cn1c(N)c(C(=O)COC(=O)c2ccc([N+](=O)[O-])o2)c(=O)n(C)c1=O` gave PPARg SRC-3 ag 5, PPARg SRC-2 ag 12, SRC1 TRFRET art 1937, SRC3 TRFRET art 1448, PPARg SRC-1 ag 3 and TR-FRET SRC-2 ct 1982*.
Screening OCCN=C1CCCc2c1[nH]c1ccc(Br)cc21 returned PPARg SRC-3 ag 12, PPARg SRC-2 ag 14, PPARg SRC-1 ag 19* and TR-FRET SRC-2 ct 1789.
`CC(NC(=O)COC(=O)c1cn(-c2ccccc2)nc1-c1cccs1)c1ccccc1` (stereo not drawn) gave PPARg SRC-3 ag 0, PPARg SRC-2 ag 7, PPARg SRC-1 ag 15 and TR-FRET SRC-2 ct 2073*.
COc1ccc(C2Nc3ccccc3C(=O)N2Cc2ccco2)cc1COc1ccc([N+](=O)[O-])cc1 (stereo not drawn) was read as PPARg SRC-3 ag -6, PPARg SRC-2 ag -1, PPARg SRC-1 ag -6 and TR-FRET SRC-2 ct 1622.
For O=C(CSc1ncnc2c1nnn2-c1ccc(F)cc1)NCc1ccco1 the results were PPARg SRC-3 ag -4, PPARg SRC-2 ag 23*, PPARg SRC-1 ag 3 and TR-FRET SRC-2 ct 1638.
For CCCOc1ccc(CNCCCOCC)cc1OC the results were PPARg SRC-3 ag 0, PPARg SRC-2 ag -4, SRC1 TRFRET art 1975, SRC3 TRFRET art 1489, PPARg SRC-1 ag 1 and TR-FRET SRC-2 ct 1583.
`Cc1cc(NC(=O)C2CC2)n(-c2nc3ccccc3s2)n1` gave PPARg SRC-3 ag -1, PPARg SRC-2 ag -4, SRC1 TRFRET art 1424, SRC3 TRFRET art 1424, PPARg SRC-1 ag -6 and TR-FRET SRC-2 ct 1483.
For CCCCc1ccc(C2C(C#N)=C(N)SC(N)=C2C#N)s1 the results were PPARg SRC-3 ag 8, PPARg SRC-2 ag 4, PPARg SRC-1 ag 21* and TR-FRET SRC-2 ct 1742.
Screening Cc1cc2ccccc2n1CCNC(=O)c1ccccc1 returned PPARg SRC-3 ag 7, PPARg SRC-2 ag 7, PPARg SRC-1 ag 3 and TR-FRET SRC-2 ct 1939.
Screening COc1ccc(N2CCN(CCCNC(=O)C3(S(=O)(=O)c4ccc(Cl)cc4)CC3)CC2)cc1 returned PPARg SRC-3 ag 6, PPARg SRC-2 ag 7, SRC1 TRFRET art 1921, SRC3 TRFRET art 1666, PPARg SRC-1 ag 5 and TR-FRET SRC-2 ct 1605.
For CN(CP(=O)(O)CN(C)S(C)(=O)=O)S(C)(=O)=O the results were PPARg SRC-3 ag 4, PPARg SRC-2 ag 1, PPARg SRC-1 ag 21* and TR-FRET SRC-2 ct 1670.
`CCN1C(=O)/C(=C/C=C2/SCCN2C)SC1=S` gave PPARg SRC-3 ag 1, PPARg SRC-2 ag -2, PPARg SRC-1 ag 9 and TR-FRET SRC-2 ct 1470.
Screening NS(=O)(=O)c1ccc(CNC(=S)Nc2ccc(F)c(Cl)c2)cc1 returned PPARg SRC-3 ag -1, PPARg SRC-2 ag 5, SRC1 TRFRET art 1672, SRC3 TRFRET art 1772, PPARg SRC-1 ag 2 and TR-FRET SRC-2 ct 1378.
CCOC(=O)C1CCN(S(=O)(=O)c2ccc(C(C)=O)cc2)CC1 was read as PPARg SRC-3 ag 10, PPARg SRC-2 ag 9, PPARg SRC-1 ag 2 and TR-FRET SRC-2 ct 1591.
O=[N+]([O-])c1ccc(CSc2nc3ccccc3o2)cc1 was read as PPARg SRC-3 ag -1, PPARg SRC-2 ag 6, PPARg SRC-1 ag -2 and TR-FRET SRC-2 ct 1610.
For O=Nc1c(O)[nH]c2ccc(F)cc12 the results were PPARg SRC-3 ag 7, PPARg SRC-2 ag 5, SRC1 TRFRET art 1901, SRC3 TRFRET art 1717, PPARg SRC-1 ag 3 and TR-FRET SRC-2 ct 1591.
O=C(CSc1ccc2ccccc2c1Br)Nc1cccc(S(=O)(=O)NC2=NCCCCC2)c1 was read as PPARg SRC-3 ag 10, PPARg SRC-2 ag 13, SRC1 TRFRET art 1973, SRC3 TRFRET art 2200*, PPARg SRC-1 ag 6 and TR-FRET SRC-2 ct 1866.
`CN(C)S(=O)(=O)c1ccc(Cl)c(NC(=O)CSc2nnnn2-c2ccc(O)cc2)c1` gave PPARg SRC-3 ag 1, PPARg SRC-2 ag -3, SRC1 TRFRET art 2160, SRC3 TRFRET art 1580, PPARg SRC-1 ag 7 and TR-FRET SRC-2 ct 2002*.
CC(NC(=O)COc1ccccc1)C(c1ccccc1)N1CCN(C)CC1 (stereo not drawn) was read as PPARg SRC-3 ag 1, PPARg SRC-2 ag 7, SRC1 TRFRET art 2331*, SRC3 TRFRET art 1665, PPARg SRC-1 ag 9 and TR-FRET SRC-2 ct 1583.
Screening Cc1[nH]n(-c2ccc([N+](=O)[O-])cc2)c(=O)c1C=NCCN1CCN(C(=O)C(C)C)CC1 returned PPARg SRC-3 ag 0, PPARg SRC-2 ag 14, SRC1 TRFRET art 1704, SRC3 TRFRET art 1743, PPARg SRC-1 ag 0 and TR-FRET SRC-2 ct 1645.
Screening Cc1nonc1NC(=O)OC1CCCCC1 returned PPARg SRC-3 ag 16, PPARg SRC-2 ag 0, PPARg SRC-1 ag 12 and TR-FRET SRC-2 ct 1507.
Cc1cc(C)c(S(=O)(=O)NCCn2c(C)cc3ccccc32)c(C)c1 was read as PPARg SRC-3 ag 21, PPARg SRC-2 ag -1, PPARg SRC-1 ag 9 and TR-FRET SRC-2 ct 2078*.
Screening CSC1=NC2(CC(c3ccccc3)Oc3cc(O)ccc32)CC(C)(C)N1 (stereo not drawn) returned PPARg SRC-3 ag 29*, PPARg SRC-2 ag 12, PPARg SRC-1 ag 4 and TR-FRET SRC-2 ct 1633.
Screening CCN(CC)c1ccc(/C=c2\sc3nc4ccccc4n3c2=O)c(O)c1 returned PPARg SRC-3 ag 7, PPARg SRC-2 ag 6, SRC1 TRFRET art 5472*, SRC3 TRFRET art 4506*, PPARg SRC-1 ag 13 and TR-FRET SRC-2 ct 3056*.
